MITF primary: blocks human microphthalmia-associated transcription factor. O75030. AlphaScreen MITF homodimerization, bead proximity signal. actives 0.91% (n = 650,000). inhibition, % at 2.6 µM. AID 1259374; in the data active means inhibition above about 50%;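 further: 0% = vehicle wells with protein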
FBW7 activator: activators of human E3 ligase FBW7; Q969H0; AlphaScreen FBW7–phospho-cyclin E peptide binding, activator screen; normalized activity (activation), % at 26.1 µM; actives 0.13% (n = 650,000); AID 1259310; in the data active means normalized activity above about 1.9%;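 further: purified mutant Fbw7 with reduced substrate affinity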
GPR151 activ: human GPR151 activation; PathHunter beta-arrestin GPR151 cells, luminescence; activation, % at 11.2 µM; actives 1% (n = 650,000); in the data active means activation above about 4.9%;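 further: 0% = median of compound wells and 100% = cells with positive control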
TEAD-YAP block: TEAD-YAP interaction inhibition; HEK-TIYL cells, TEAD-Gal4/YAP UAS-luciferase luminescence; inhibition, % at 9.12 µM; actives 1.4% (n = 640,000); AID 1259422; in the data active means inhibition above about 32%;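 further: 0% = median of test compound wells and 100% = reference inhibitor wells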
Starred values were filed as active, the others as inactive. Compounds with a hit are over-represented: about 3.5% of the library has one in this group of screens.

SMILES	MITF primary	FBW7 activator	GPR151 activ	TEAD-YAP block
COc1ccc(/C=C2\C=C(c3ccccc3)N(c3ccc(C)cc3Br)C2=O)cc1	1	0	-1	47*
Cc1cnc(Nc2ccc(N3CCOCC3)cc2)nc1Nc1ccccc1C(N)=O	-8	0	0	93*
COCCNCCOc1ccc(C)cc1Cl	34	0	1	-2
COc1ccc(-c2c[n+]3c(n2-c2c(C)n(C)n(-c4ccccc4)c2=O)CCCCC3)cc1	-1	0	0	4
O=C(/C=C/c1ccco1)Nc1cccc2ccccc12	13	0	-1	-17
O=C1CCCN1CCCNc1nc(N2CCOCC2)nc2c1ncn2-c1ccccc1	3	0	4	67*
O=C(CN1CC[n+]2c(-c3cccs3)csc21)c1ccccc1	9	0	0	32*
NC(CO)C(=O)N/N=C/c1ccc(O)c(O)c1O (stereo not drawn)	96*	-1	0	-5
COc1cc(CN2CCN(Cc3cccc(C)c3)CC2)cc(OC)c1O	46	0	0	-6
Cc1c(Br)cc(NCC(=O)N/N=C\c2ccco2)cc1Br	-3	0	0	-6
CN(C)c1ncc(CN2CCN(Cc3ccc(F)cc3)C(CCO)C2)s1 (stereo not drawn)	-2	0	4	-7
O=S(=O)(NCC1CCCO1)c1ccc(Oc2ccc(S(=O)(=O)NCC3CCCO3)cc2)cc1 (stereo not drawn)	15	0	0	59*
O=C(O)C1C(C(=O)O)C2C=CC1C21CC1 (stereo not drawn)	-11	0	0	-1
O=C1CCNC(=S)N1c1ccccc1	1	0	0	-1
O=C(Nc1cccs1)Nc1ccccc1NC(=O)c1ccccc1F	11	0	0	-39
CCOc1ccc(NC(=O)c2ccc(F)c(S(=O)(=O)NCc3ccccc3)c2)cc1	7	0	0	37*
CCN=C1NN=C(c2ccc(C)cc2)CS1	8	0	1	73*
Cn1c(=O)oc2cc(S(=O)(=O)N3CCCc4ccccc43)ccc21	8	1	-1	55*
Cc1ccc(C(=O)c2cc([N+](=O)[O-])ccc2N2CCOCC2)cc1C	0	0	0	42*
CCCOc1ccc(OCCCNC(C)CC)cc1 (stereo not drawn)	23	0	0	8
Cc1ccccc1-c1cnnc(N2CCC(OCc3ccccc3)CC2)n1	-1	0	1	-7
CCN(CC)CCn1c2ccccc2n2cc(-c3ccc(Cl)c(Cl)c3)nc12	-4	6.2*	-1	9
CN1C(/C=C/c2ccccc2Cl)=Nc2cccc3cccc1c23	53*	0	0	-47
Cc1ccc(CNC(=O)CSc2nc(NC3CCCCC3)c3ccccc3n2)cc1	3	0	1	1
Cc1[nH]ncc1-c1ccc2cnc(Nc3ccc(-n4cnc(N5CCOCC5)n4)cc3)nc2c1	18	0	0	85*
SMILES	MITF primary	FBW7 activator	GPR151 activ	TEAD-YAP block
CC(C)N1CCc2c(sc(NC(=O)C(C)(C)C)c2C(N)=O)C1	13	1	0	74*
Cc1ccccc1C1C(C#N)=C(N)N(N(C)C)C2=C1C(=O)CC(c1ccccc1)C2 (stereo not drawn)	-4	0	-1	64*
Cc1ccc2c(c1)C1(NN=C(c3ccccc3O)S1)C(=O)N2 (stereo not drawn)	3	0	0	54*
COc1ccc(CCNc2nc(-c3ccc(C(=O)N4CCN(C)CC4)cc3)nc3c2ncn3-c2ccsc2)cc1	-3	0	-2	20
Cn1c(CSCc2ccccc2)nnc1SCC(=O)Nc1ccc([N+](=O)[O-])cc1	8	0	2	4
O=c1[nH]c(SCc2ccccc2)nc2c1C1(CCCCC1)Cc1ccccc1-2	17	0	-2	2
COc1ccc(S(=O)(=O)NCc2cccnc2)c2ccccc12	10	1	0	1
CC(C)(C)c1ccc(C(=O)Nc2ccc(O)cc2C(=O)O)cc1	18	-1	-1	34*
Cn1nc(Br)c[n+]1[O-]	-1	0	-1	-1
O=C(NCC1CCOCC1)c1cc(COc2ccc3ncccc3c2)on1	-10	0	1	33*
Cc1ccc2cc3c(N)c(C(=O)Nc4nc(C)c(C)s4)sc3nc2c1	0	0	-1	-49
C=CCOC(=O)c1[nH]c2c(c1C)C(=O)CC(c1cccs1)C2 (stereo not drawn)	-9	0	1	49*
O=c1c2sc(=S)n(CCc3ccccc3)c2nc(SCc2cccc([N+](=O)[O-])c2)n1C1CCCCC1	-1	0	-1	-7
COc1cccc(/C=C2\NC(=S)NC2=O)c1O	11	0	-1	76*
CCCCCNC(=O)c1ccc(CNS(=O)(=O)c2ccc(Cl)cc2)cc1	4	0	-1	-11
COc1cccc(-c2cc(C(=O)Nc3cccc(O)c3)no2)c1	-3	0	-2	89*
Cc1ccc(-c2c[n+]3c(n2-c2ccc(C)cc2)CCCCC3)cc1	14	0	4	85*
